Compounds with a hit are over-represented: about 8.1% of the library has one in this group of screens.
Epigenetic derep: regulators of epigenetic silencing causing reporter derepression in mouse cells. Potency, µM (doses to about 53.9 µM), without a hit: at the highest dose GFP activation, most hits filed as activators. AID 1865. murine LDR cells, GFP reporter derepression, 30 h. 280,000 tested, 0.2% active; further: % of control where 0% means no effect; nearly all actives have a fitted effect of over 60% in size
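Readout is the number of GFP-expressing murine LDR cells, counted by cytometry following washing. Cells were treated with compound for 30 h at 37 C; the stably integrated CMV-GFP locus is normally silent.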
RORgamma inh: inhibitors of mouse ROR gamma transcriptional activity | Drosophila S2 Gal4-RORgamma UAS-luciferase reporter, 20 h | P51450 | Potency, µM (series often up to 53.6 µM), for the others: top-dose activity change, negative = inhibition, most hits filed as inhibitors | 310,000 tested, 5.4% active; further: on the % scale 0 is the no-effect control and ±100 the full control effect; nearly all actives have a fitted effect of over 60% in size
Target sequence (P51450 whole entry, looked up, the tested form may be a part): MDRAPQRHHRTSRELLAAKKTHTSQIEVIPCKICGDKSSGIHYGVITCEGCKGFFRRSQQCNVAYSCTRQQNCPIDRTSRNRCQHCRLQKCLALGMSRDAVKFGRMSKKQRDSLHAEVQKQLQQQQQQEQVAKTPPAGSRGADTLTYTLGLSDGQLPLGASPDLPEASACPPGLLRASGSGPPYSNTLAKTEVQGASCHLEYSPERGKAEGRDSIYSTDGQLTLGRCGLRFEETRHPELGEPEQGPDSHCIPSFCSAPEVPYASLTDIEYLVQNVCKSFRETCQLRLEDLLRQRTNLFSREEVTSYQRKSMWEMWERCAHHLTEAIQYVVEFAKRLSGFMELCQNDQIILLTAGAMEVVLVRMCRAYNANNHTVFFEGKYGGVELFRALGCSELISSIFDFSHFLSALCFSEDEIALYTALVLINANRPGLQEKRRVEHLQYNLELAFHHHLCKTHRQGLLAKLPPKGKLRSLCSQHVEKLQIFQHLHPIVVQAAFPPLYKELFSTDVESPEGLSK
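Drosophila Schneider cells stably carrying a metallothionein-driven Gal4 DBD–ROR gamma fusion and a UAS-Photinus luciferase reporter were exposed to compound for 1 hr, then induced with copper sulfate (700 uM final) for 20 hr at ambient temperature before luminescence reading.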
VP16 counter: counter-screen for ROR gamma inhibitors: Gal4-VP16 reporter. Drosophila S2 Gal4-VP16 UAS-luciferase, luminescence, 20 h. Potency, µM (top dose mostly 53.6 µM), for the others: at the highest dose activity, negative = inhibition, most hits filed as inhibitors. 310,000 tested, 3.5% active. AID 2546;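 further: Gal4-VP16 expression switched on by copper sulfate through the metallothionein promoter; on the % scale 0 is the no-effect control and ±100 the full control effect; nearly all actives have a fitted effect of over 50% in size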
Sfp inh: Sfp phosphopantetheinyl transferase inhibition | Biochemical Sfp PPTase activity, qHTS | 310,000 tested, 3.5% active | Q9F4F7 | Potency, µM, without a hit: largest response in the series, negative = inhibition, hits mostly inhibitors;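 further: the enzyme is Sfp with the accession as filed and its product quenches rhodamine fluorescence; 0% = enzyme reaction without inhibitor and -100% = no enzyme wells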
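After 15 min at room temperature with compound, 15 nM Sfp received 5 uM rhodamine-CoA plus 12.5 uM BHQ-2-ybbR (50 mM Hepes pH 7.6, 10 mM MgCl2). Rate came from the fluorescence difference over 30 min, ex 525/em 598 nm.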
ClpP mod: qHTS Assay for Activators of ClpP; 340,000 tested, 1.9% active; AID 651965, 2013; purified B. subtilis ClpP, FRET peptide cleavage, 20 min; Potency, µM (series often up to 57.5 µM), for inactives: top-dose activity change, negative = active; ATP-dependent Clp protease proteolytic subunit (Bacillus subtilis (strain 168)), P80244; active means well fitted falling curve with a large enough effect; inconclusive means small, poorly fitted or top-dose-only effect; inactive means no such curve, though single readings can be large or run the other way; further: the source files actives as falling curves though it sought activators and does not explain the sign; nearly all actives have a fitted effect of over 65% in size
Target sequence (P80244 whole entry, looked up): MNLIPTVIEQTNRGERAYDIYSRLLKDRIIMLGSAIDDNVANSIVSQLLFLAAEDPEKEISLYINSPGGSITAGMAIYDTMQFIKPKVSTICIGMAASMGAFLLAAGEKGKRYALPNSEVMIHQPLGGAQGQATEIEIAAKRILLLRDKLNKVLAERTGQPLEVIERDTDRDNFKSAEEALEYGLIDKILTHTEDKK
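FRET quenching reversal measured ClpP activation: 10 microg/mL B. subtilis ClpP at pH 8 with the FRET-FV decapeptide, read at 430 nm after 320 nm excitation. The 20-min minus 0-min signal was scaled between DMSO/no-enzyme wells and ADEP (5.8 microM final).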
PINK1 expr mod: PINK1 expression modulation; PINK1 immunofluorescence, high-content cytometry, 24 h; 410,000 tested, 0.2% active; Potency, µM (titrated, usually from 76.6 µM), for inactives: top-dose activation (PINK1 increase), usual class: activators; active means well fitted activation curve with a large enough effect; inconclusive means small, poorly fitted or top-dose-only effect; cell line not stated here; further: % of control where 0% means no effect; nearly all actives have a fitted effect of over 65% in size
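A stable cell line was treated with compounds at 5 concentrations for 24 hours, with CCCP as control. PINK1 levels and mitochondrial localization were measured by immunofluorescence with mitochondrial, cell and nuclear markers after fixation, read by laser-scanning cytometry.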
* = called active by the depositor; ? = inconclusive; / = no result given; ! = a repeat was not active; [ ] = dose if it differs, or a comment. Unless noted, the call rests on the fitted dose curve; in most records, active means well fitted curve in the direction sought with a large enough effect; inconclusive means small, poorly fitted or top-dose-only effect, or another doubt; inactive means no such curve, though single readings can be large; an effect the other way counts as inactive or inconclusive. Potency means the concentration at half of the fitted maximal effect.

SMILES	Epigenetic derep	RORgamma inh	VP16 counter	Sfp inh	ClpP mod	PINK1 expr mod
C[C@H](NC[C@H](O)CP(=O)(O)Cc1ccccc1)c1ccc(Cl)c(Cl)c1	1%	6%	2%	89µM*!	/	/
CCc1ccccc1NC(=O)c1ccc2c(O)c(S(=O)(=O)c3ccccc3)c(=O)[nH]c2c1	-2%	/	/	/	-12%	0%
NS(=O)(=O)c1ccc(NC(=S)NCCc2ccccc2)cc1	0%	35%	27%	7.9µM*	-2%	1%
C=CCc1c(C)nc2c(C(=O)O)cnn2c1C	-1%	2%	2%	12%	32µM*	5%[38.3 µM]
COc1cc2nc(CN(C)Cc3ccc(OC)c(OC)c3OC)[nH]c(=O)c2cc1OC	-2%	-34%	-10%	-1%	-1%	0%
O=S(=O)([O-])CCC[n+]1c(SCCCS(=O)(=O)O)sc2ccc(Cl)cc21	-1%	4%[10 µM]	-3%	3.2µM*	1%	3%
O=C(N/N=C/c1ccc(Cl)cc1Cl)c1ccc2nc[nH]c2c1	/	0%	11%	-18%	-3%	-1%
Cc1cccc(NC(=O)CSc2nc3c([nH]c4ccccc43)c(=O)n2C)c1	1%	13µM*	?	34%	-17%	13%
Cc1cc(O)ccc1NC(=S)NC(=O)c1cncc(Br)c1	/	0.79µM*	0.56µM*	56µM*	-1%	0%
O=Cc1ccc(CO)o1	/	10%	-8%	/	/	/
CCOC(=O)C(C)Sc1ncnc2c1c(-c1ccccc1)cn2-c1ccc(OC)cc1 (stereo not drawn)	-1%	?	-18%	-3%	25µM*	3%
Cc1cccc(NC2=CC(=O)OC(C)C2)c1 (stereo not drawn)	3%	-2%	4%	19%	28µM*	1%
COc1cccc(Nc2c(Nc3cccc(OC)c3)c(=O)c2=O)c1	/	8%	-8%	21%	0%	4%
COC(=O)c1ccc(C2NC(c3ccc4c(c3)OCO4)=CC(c3ccccc3O)N2)cc1 (stereo not drawn)	/	/	/	/	-5%	3%
C[C@@H](NCCc1ccc(O)cc1)[C@@H](O)c1ccc(O)cc1	0%	/	/	/	1%	2%
NC(N)=NCCC[C@@H](N)C(=O)NCC(=O)N[C@@H](CC(=O)O)C(=O)N[C@@H](Cc1c[nH]c2ccccc12)C(=O)O	/	28%	2%	9%	/	/
COc1ccc(C(=S)N(C)C)cc1OC	2%	9%	-10%	45µM*	-3%	3%
Cc1cc(C)c2nc(NC(=O)c3ccc([N+](=O)[O-])o3)sc2c1	/	-21%	1%	23%	0%	-1%
CCOc1ccc(C(=O)NC(=S)Nc2cccc(NC(=O)c3ccco3)c2)cc1[N+](=O)[O-]	-1%	6.3µM*	7.1µM*	7%	2%	4%
CCCCNC(=O)c1ccc2c(=O)n(-c3ccccc3)c(=O)[nH]c2c1	0%	/	/	/	4%	0%
N#CC(C#N)=C(N)/C(C#N)=C/c1ccc2[nH]ccc2c1	6%	/	/	2%	/	/
COC(=O)c1ccc(C(NC(=O)OCc2ccccc2)/C(I)=C/[C@@H](C)C(=O)NCc2ccc(C)o2)cc1 (stereo partly drawn)	8%	?	12%	40µM*	/	/
CN1CCN(CC(=O)Nc2cc(N(C)C)nc3ccccc23)CC1	-1%	-34%	-15%	-13%	-1%	0%
CCCCCCNC(=O)c1cn(CC)c2cc(N3CCN(C)CC3)c(F)cc2c1=O	/	11µM*	13µM*	-10%	-3%	-3%
COCC(C)N=C1NN=C(c2cc(C)n(Cc3ccccc3Cl)c2C)CS1 (stereo not drawn)	-2%	-31%	-11%	-20%	-1%	35µM*
SMILES	Epigenetic derep	RORgamma inh	VP16 counter	Sfp inh	ClpP mod	PINK1 expr mod
CC(C)c1cc(C(=O)NC2CCCc3c2cnn3-c2ccccc2F)no1 (stereo not drawn)	/	-29%	11µM*	-12%	-1%	1%
O=C(Nc1cccc(-c2cn3ccccc3n2)c1)c1ccccc1	1%	18%	-6%	10%	-3%	-1%
CCC(=O)N1CCN(c2nc3c(C)cccc3s2)CC1	6%	/	/	/	2%	0%
CC(=O)c1ccc(OCC(O)CN(C)Cc2cccs2)cc1 (stereo not drawn)	1%	24%	7%	56µM*	-4%	-1%
CC(Sc1nc2ccccc2c(=O)n1C)C(=O)Nc1ccc2c(c1)OCCO2 (stereo not drawn)	/	/	/	/	1%	0%
COc1cc(OC)cc(C(=O)Nc2ncn[nH]2)c1	/	/	/	/	-2%	0%
CCOc1ccc(-n2c(SCc3nc(-c4ccc(OC)cc4)no3)nnc2-c2ccncc2)cc1	2%	/	/	/	2%	0%
C=C(C)C(=O)Oc1ccc(N2C(=O)CCC2=O)cc1	22µM*	0%	-4%	-7%	1%	2%
CCN(CC)CCN1C(=O)c2ccccc2NC1c1cccc(F)c1 (stereo not drawn)	-1%	7%	3%	9%	?	-4%
C/C(=N\OCC(=O)N/N=C/c1ccccc1O)c1cccs1	-1%	1.1µM*	2.2µM*	11%	-14%	-1%
CCOc1ccc2noc3c2c1C(=O)c1ccccc1-3	-1%	-33%	-18%	?	0%	-2%
COc1cccc(C(=O)NNC(=O)C(=O)Nc2ccc(OC)cc2OC)c1	/	14µM*	1%	11%	/	1%
Cc1cc2nc(CSc3ccc(Cl)cc3)cc(=O)n2[nH]1	1%	11µM*	?	3%	/	3%
CCn1ccnc1CN1CCc2c([nH]c3ccccc23)C1C1CCCCC1 (stereo not drawn)	7%	13µM*	?	-10%	/	1%
Cc1nc(=S)c2c([nH]1)-c1ccccc1CC21CCCCC1	0%	0.2µM*	1µM*	24%	/	4%
C/C(=C\C(=S)Nc1ccccc1)Nc1ccc2ccccc2c1	-2%	5.6µM*	3.5µM*	?	35µM*	16%
COc1cc(OC)c(NS(=O)(=O)c2c(C(=O)N3CCCCCC3)c(C)n(C)c2C)cc1Cl	0%	/	/	/	0%	-1%
COC(=O)c1cc2occc2n1Cc1ccc(F)cc1Cl	0%	/	/	/	-5%	5%
CCCn1c(=O)[nH]c(=O)c2c1nc(-c1ccccc1OC(F)F)n2CCOC	-2%	-4%	-4%	17%	25µM*	-3%
CN(C)C(=O)c1c(NC(=O)c2ccco2)sc2c1CCCCC2	-1%	34%	-1%	-5%	1%	0%
O=C(c1ccco1)N1CCN(C(c2ccc(Cl)cc2)c2nnnn2CC2CCCO2)CC1 (stereo not drawn)	-2%	?	26%	56µM*	-1%	-3%
CNC(=O)c1c(NC(=O)c2ccc(S(=O)(=O)N3CCCCC3)cc2)sc2c1CCC2	2%	/	/	/	1%	5%
